High-throughput results from PubChem BioAssay.
An excerpt weighted towards active compounds, which were near 3.5% of everything screened.
Vc quorum ag = quorum light induction in luxS cqsA deficient V. cholerae. V. cholerae BH1578 lux reporter, luminescence, 6 h. activation, % at 18.7 µM. actives 0.16% (n = 350,000). AID 588436; in the data active = activation mostly above about 9.7%, no sharp cut-off; inconclusive = no clear call, values can overlap the other calls; inactive = mostly below about 3.7%
BoNT-A LC inh2 = blocks Botulinum neurotoxin A light chain protease. multiplex microsphere protease substrate cleavage, flow cytometry. inhibition, % at 10 µM. actives 0.17% (n = 360,000). AID 588499; also: plate controls were buffer without enzyme for full effect and enzyme alone for no effect
BoNT F protease = blocks Botulinum neurotoxin F light chain protease. Multiplex microsphere protease cleavage assay, flow cytometry. inhibition, % at 10 µM. actives 0.22% (n = 360,000). AID 588497; in the data active = inhibition above about 35%, passing the limit was not always enough; inconclusive = no clear call, values can overlap the other calls; also: plate controls were buffer without enzyme for full effect and enzyme alone for no effect
Bead autofluor = counter-screen for toxin protease inhibitors: compound fluorescence; compound autofluorescence counterscreen, microsphere flow cytometry; stronger effect = higher value; actives 3.1% (n = 360,000); fluorescence intensity (test concentration not listed); AID 624483; in the data active = fluorescence intensity above about 16000; inconclusive = no clear call, values can overlap the other calls
Anthrax LF prot = inhibitors of Bacillus anthracis lethal factor protease | P15917 | multiplex microsphere protease cleavage assay, LF | inhibition, % at 10 µM | actives 0.12% (n = 360,000); also: plate controls were buffer without enzyme for full effect and enzyme alone for no effect
* = called active by the depositor. Rule as the data show it, unless noted: active = inhibition above about 30%; inconclusive = no clear call, values can overlap the other calls; inactive = below that.

How did CCN(CC)CCn1c(=S)[nH]c2cc3c(cc2c1=O)OCO3 do in these assays?
Vc quorum ag: 1; BoNT-A LC inh2: inconclusive; BoNT F protease: -2; Bead autofluor: 23550*; Anthrax LF prot: -1

Results for Cc1ccc2c(c1)N(C(C)C(=O)NCCc1ccccc1)C(=O)CO2 (stereo not drawn) ?
Vc quorum ag: inactive; BoNT-A LC inh2: inconclusive; BoNT F protease: -3; Bead autofluor: 20536*; Anthrax LF prot: -1

What do the screens show for `CC(C)Cc1nnc(NC(=O)c2cc(-c3ccncc3)nc3ccccc23)s1`?
Vc quorum ag: 0; BoNT-A LC inh2: 1; BoNT F protease: -29; Bead autofluor: 5007; Anthrax LF prot: -13

Results for Cc1ccc(C(=O)OCn2ncc(Cl)c(Cl)c2=O)cc1 ?
Vc quorum ag: -3; BoNT-A LC inh2: -2; BoNT F protease: -5; Bead autofluor: 17159*; Anthrax LF prot: -2

What do the screens show for `CCn1cc(C(=O)NCCC(=O)NCCCO)c(=O)c2cc3c(cc21)OCO3`?
Vc quorum ag: inactive; BoNT-A LC inh2: 1; BoNT F protease: 8; Bead autofluor: 3505; Anthrax LF prot: 3

Results for Cc1cc(Cl)ccc1OCC(=O)N1C(C)CCCC1C (stereo not drawn) ?
Vc quorum ag: 0; BoNT-A LC inh2: -4; BoNT F protease: -4; Bead autofluor: 24242*; Anthrax LF prot: -7

How did Cc1c(Cc2ccccc2)c(=O)oc2cc(OCC(=O)NCC3CCC(C(=O)O)CC3)ccc12 (stereo not drawn) do in these assays?
Vc quorum ag: -1; BoNT-A LC inh2: -1; BoNT F protease: -20; Bead autofluor: 4147; Anthrax LF prot: -5

Results for O=C(NC1CC(=O)N(c2ccc(Cl)cc2)C1)C1CC1 (stereo not drawn) ?
Vc quorum ag: 10; BoNT-A LC inh2: 4; BoNT F protease: 11; Bead autofluor: 4662; Anthrax LF prot: 0

How did Cc1cc(NC(=O)COC(=O)c2cccc(OCc3ccccc3)c2)no1 do in these assays?
Vc quorum ag: inactive; BoNT-A LC inh2: -1; BoNT F protease: -2; Bead autofluor: 20597*; Anthrax LF prot: 0

Results for O=C(Cn1nc(C(F)F)cc1C(F)F)NNC(=S)Nc1ccc(Cl)cc1 ?
Vc quorum ag: 0; BoNT-A LC inh2: -4; BoNT F protease: -4; Bead autofluor: 23616*; Anthrax LF prot: -1

How did N=C1C(c2ccccc2)=C(O)CN1c1cccc2ccccc12 do in these assays?
Vc quorum ag: 0; BoNT-A LC inh2: 1; BoNT F protease: -1; Bead autofluor: 3783; Anthrax LF prot: -2

How did O=C1C(c2ccc(F)cc2)N(Cc2ccc3c(c2)OCO3)C(=O)CN1C1CCCC1 (stereo not drawn) do in these assays?
Vc quorum ag: inactive; BoNT-A LC inh2: -10; BoNT F protease: -14; Bead autofluor: 25677*; Anthrax LF prot: -1

What do the screens show for `Cc1ccc(O)c(NC(=S)NC(=O)c2ccccc2Cl)c1`?
Vc quorum ag: 0; BoNT-A LC inh2: 3; BoNT F protease: 38*; Bead autofluor: 4657; Anthrax LF prot: 2

Results for Cc1cc(C)nc(/N=C(\N)Nc2ccc(C(C)C)cc2)n1 ?
Vc quorum ag: 2; BoNT-A LC inh2: -4; BoNT F protease: inconclusive; Bead autofluor: 3529; Anthrax LF prot: -14

What do the screens show for `NS(=O)(=O)c1ccc(CNC(=O)NC23CC4CC(CC(C4)C2)C3)cc1`?
Vc quorum ag: 2; BoNT-A LC inh2: inconclusive; BoNT F protease: 11; Bead autofluor: 17603*; Anthrax LF prot: -16

How did FC(F)(Cl)c1nnc2ccc(Cl)nn12 do in these assays?
Vc quorum ag: 2; BoNT-A LC inh2: -1; BoNT F protease: -5; Bead autofluor: 4506; Anthrax LF prot: -2

What do the screens show for `Nc1cc2[nH]c(=O)c3ccccc3c2cc1[N+](=O)[O-]`?
Vc quorum ag: inactive; BoNT-A LC inh2: 0; BoNT F protease: -7; Bead autofluor: 3736; Anthrax LF prot: -6

What do the screens show for `O=C1NC[C@H](CCCCN2C[C@H](Cc3ccc(O)cc3)N(Cc3ccccc3)C(=O)C2=O)N(CC2CCCCC2)C1=O`?
BoNT-A LC inh2: -1; BoNT F protease: -10; Bead autofluor: 4577; Anthrax LF prot: -16

Results for C(=NNc1ccc2ccccc2n1)c1ccccn1 ?
BoNT-A LC inh2: -1; BoNT F protease: -13; Bead autofluor: 5722; Anthrax LF prot: -1

What do the screens show for `O=C(c1ccccc1)c1ccccc1C(=O)c1ccccc1`?
Vc quorum ag: -10; BoNT-A LC inh2: -8; BoNT F protease: -37; Bead autofluor: 3279; Anthrax LF prot: 4

Results for c1ccc(OCCSc2nnc3sc4ccccc4n23)cc1 ?
Vc quorum ag: inactive; BoNT-A LC inh2: 0; BoNT F protease: -3; Bead autofluor: 12613; Anthrax LF prot: 0
